Records with an inconclusive call do not appear. Activity calls are given as the source filed them. Rule for the calls, unless noted: active = hit-call score of the fitted dose curve at least 0.9, where 1 is the maximum; inconclusive = response in the unintended direction; inactive = score below 0.9.
Assays:
[1] = Tanguay_ZF_120hpf_SWIM_legacy: (Legacy) Oregon State University Tanguay Lab 120 Hour Post-fertilization zebrafish Assay for Swim Bladder Malformation (AID 2283654);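 note: swim bladder malformation in each larva scored yes or no under brightfield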
How it was run: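 Dechorionated wild-type Tropical 5D zebrafish embryos, one per well from 6 hpf, were statically exposed at 28C until 120 hpf in 0.64% DMSO. Swim bladder malformation scored as present/absent by brightfield microscopy; not scored in dead larvae.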

[2] = Tanguay_ZF_120hpf_TRUN_legacy: (Legacy) Oregon State University Tanguay Lab 120 Hour Post-fertilization zebrafish Assay for Truncated Body (AID 2283655)
How it was run: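 Dechorionated Tropical 5D wild-type embryos placed singly from 6 hpf and statically exposed to 120 hpf at 28C, final DMSO 0.64%. Truncated body scored as present/absent by brightfield; not scored in dead embryos.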

[3] = Tanguay_ZF_120hpf_NC_legacy: (Legacy) Oregon State University Tanguay Lab 120 Hour Post-fertilization zebrafish Assay for Notochord and Tail Malformation (AID 2283656)
How it was run: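 Dechorionated 5D zebrafish, 1/well from 6 hpf; static exposure to 120 hpf, 28C, sealed, dark; final DMSO 0.64% v/v. NC scored binary (present/absent); dead embryos not scored. Fit vs DMSO baseline, gain direction.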

[4] = system: Thyroperoxidase (TPO), gene 54314; assay: CCTE_Simmons_AUR_rTPO: CCTE's Amplex UltraRed Assay for Thyroperoxidase (TPO) Inhibition, Simmons Lab (AID 2283662);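 note: potency for loss of signal meaning inhibition of peroxidase activity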
How it was run: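 Endpoint is decreased Amplex UltraRed fluorescence after a 30-min, 37C reaction of rat thyroid microsomes with 300 uM H2O2. Eight test concentrations (5 nM–87.5 uM final) in 0.5% DMSO, three biological replicates each.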

[5] = Tanguay_ZF_120hpf_TR_legacy: (Legacy) Oregon State University Tanguay Lab 120 Hour Post-fertilization zebrafish Assay for Touch Response (AID 2283667)
How it was run: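 Tropical 5D wild-type zebrafish embryos statically exposed to 120 hpf at 28°C, sealed and dark-covered, 0.64% DMSO final; touch response scored as present/absent by brightfield microscopy at 120 hpf. Trimethyltin chloride 5 uM positive control; dead embryos not scored.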

[6] = read-out: solute carrier (SLC22A6), SLC22A6 (gene 9356); assay: LTEA_HepaRG_SLC22A6: Life Technologies and Expression Analysis (LTEA) Assay for solute carrier (SLC22A6) using HepaRG (AID 2283653; active = hit-call score of the fitted dose curve at least 0.9, where 1 is the maximum; inactive = score below 0.9); conditions: mRNA level, 48 h; actives raise or lower the signal
How it was run: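 Differentiated HepaRG cells exposed 48 h in serum-free induction medium to 8 half-log concentrations, top 100 uM, in 0.5% DMSO; SLC22A6 mRNA by Fluidigm qRT-PCR normalized to ACTB, GAPDH, POLR2A, fitted bidirectionally versus DMSO.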

[7] = read-out: solute carrier (SLC10A1), SLC10A1 (gene 6554); assay: LTEA_HepaRG_SLC10A1: Life Technologies and Expression Analysis (LTEA) Assay for solute carrier (SLC10A1) using HepaRG (AID 2283657; active = hit-call score of the fitted dose curve at least 0.9, where 1 is the maximum; inactive = score below 0.9); conditions: mRNA level, 48 h; actives raise or lower the signal
How it was run: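 HepaRG cells (single lot) exposed 48 h in serum-free induction medium, 8-point half-log series from 100 uM top in 0.5% DMSO, duplicate. SLC10A1 mRNA by qRT-PCR normalised to ACTB, GAPDH, POLR2A; bidirectional fit versus DMSO.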

[8] = read-out: matrix metalloproteinase-1 (MMP1), MMP1 (gene 4312); assay: LTEA_HepaRG_MMP1: Life Technologies and Expression Analysis (LTEA) Assay for matrix metalloproteinase-1 (MMP1) using HepaRG (AID 2283658; active = hit-call score of the fitted dose curve at least 0.9, where 1 is the maximum; inactive = score below 0.9); conditions: mRNA level, 48 h; actives raise or lower the signal
How it was run: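 Differentiated human HepaRG cells, 48 h post-plating in serum-free induction medium, were exposed 48 h to eight half-log concentrations topping at 100 uM in 0.5% DMSO, duplicate. MMP1 mRNA measured by Fluidigm TaqMan qRT-PCR, normalized to ACTB, GAPDH, POLR2A; bidirectional fits versus DMSO.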

[9] = CCTE_Simmons_CellTiterGLO_HEK293T: Viability Assessment in CCTE's Assays for Thyroperoxidase (TPO) Inhibition, Simmons Lab (AID 2283665);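 for AC50: cells exposed to compound for 24 h before readout; actives reduce ATP signal below DMSO vehicle meaning cytotoxicity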
How it was run: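 Cytotoxicity counter-screen: human HEK293T cells in low-serum (1% FBS) medium receive test chemical, 5 nM to 87.5 uM final, for 24 h; ATP is quantified by luciferase luminescence.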

[10] = read-out: Cytochrome P450 (CYP24A1_1), CYP24A1 (gene 1591); assay: LTEA_HepaRG_CYP24A1_1: Life Technologies and Expression Analysis (LTEA) Assay for Cytochrome P450 (CYP24A1_1) using HepaRG (AID 2283671; active = hit-call score of the fitted dose curve at least 0.9, where 1 is the maximum; inactive = score below 0.9); conditions: mRNA level, 48 h; actives raise or lower the signal
How it was run: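 Differentiated human HepaRG cells in serum-free induction medium, exposed 48 h in duplicate to eight half-log concentrations from 100 uM top, 0.5% DMSO. Transcript measured by TaqMan qRT-PCR, normalised to ACTB, GAPDH, POLR2A; bidirectional fitting versus DMSO.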

Measured: AC50

CN(C)c1ccccc1
inactive: [1] | [2] | [3] | [5]
active: [4] 22.7 µM

O=C(Oc1ccc(Br)cc1)N1CCN2CCC1CC2
inactive: [1] | [2] | [3]

Nc1ccc(Cl)cc1N
active: [7] 20.9 µM | [8] 50 µM | [4] 13.1 µM | [10] 30.8 µM
inactive: [6] | [1] | [9] | [5]

CN(C)[C@@H]1C(=O)C(C(N)=O)=C(O)[C@@]2(O)C(=O)C3=C(O)c4c(O)cccc4[C@@](C)(O)[C@H]3C[C@@H]12
active: [4] 10.7 µM
inactive: [1] | [2] | [3] | [9] | [5]

CC(C)(C)OOC(=O)c1ccccc1
inactive: [1] | [2]

ClC1=C(Cl)C2(Cl)C3C(Cl)C=CC3C1(Cl)C2(Cl)Cl (centres undefined)
inactive: [6] | [1] | [7] | [8] | [5] | [10]

C=CCc1ccc2c(c1)OCO2
inactive: [1] | [2] | [3] | [5]
active: [4] 36.4 µM | [9] 66.7 µM

CN(C)c1ccc(C(=O)c2ccc(N(C)C)cc2)cc1
active: [1] 30.1 µM | [4] 8.94 µM | [9] 43.8 µM | [5] 43.3 µM
inactive: [2] | [3]

OCCOCCO
inactive: [1] | [2] | [3] | [5]

CCCCCCCCn1sccc1=O
inactive: [1] | [2] | [3] | [5]

Cc1ccc([N+](=O)[O-])cc1
not listed: [4] | [9]
inactive: all other assays above

Cc1cccc(N)c1N
active: [4] 2.35 µM | [9] 4.54 µM
inactive: [1] | [2] | [3] | [5]
